PubChem BioAssay (NCI)
This is part of a sample that, as a whole, favours compounds with a hit. Of some 83,000 tested, about 20% had one in any assay.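 Note: values are percent growth. 100 is the growth of untreated cells, values between 100 and 0 indicate rising inhibition; between -100 and 0 indicates cell death.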 Unmarked numbers belong to inactive results. The source made the active and inactive calls. How the source made its calls: active means growth percent below 10; inactive means the rest.

Each compound was assayed on NCI-H226 lung (assay: NCI-60 one-dose screen, 48 h (100 = growth as untreated, 0 = no growth, -100 = all killed)). Conditions: 10 µM unless noted.

Structure (SMILES)	growth [%]
O=C1c2ccccc2-c2c1c1ccncc1c(=O)n2CCCn1ccnc1	54.4
O=C1Nc2ccccc2/C1=C/c1cccn1CCCCCCn1c2ccccc2c(=O)c2ccccc21	72.7
O=C(Nc1ccccc1CNc1nc(Nc2ccc(OCCN3CCCC3)cc2)ncc1Cl)NC1CCCCC1	97
CSc1nc(CC(C)C)c(C#N)c(=O)n1C	60.3
CS(=O)(=O)Nc1cc(-c2ccc3ncnc(Nc4cccc(Cl)c4)c3c2)cnc1Cl	11.8
N#Cc1c(-c2ccc(Cl)cc2)nc(NN=Cc2cccc(Cl)c2)nc1N1CCOCC1	91.6
CNC1=C([N+](=O)[O-])C(c2ccc(OC)cc2)C(C#N)=C(c2ccc[nH]2)O1 (configuration not stated)	102

The compounds below were run on NCI-H322M lung in the same assay as above. Conditions: 10 µM unless noted.

Structure (SMILES)	growth
CS(=O)(=O)c1ccc(/C(=N/NC(N)=S)c2ccc(F)cc2)cc1	104%
CC1(C)CC[C@]2(CO)CC[C@]3(C)C(=CC[C@@H]4[C@@]5(C)CCNCC(C)(C)[C@@H]5CC[C@]43C)[C@@H]2C1	68.9%
C=C(CNCCc1ccc(O)cc1)[C@@H]1CC[C@]2(CO)CC[C@]3(C)[C@H](CC[C@@H]4[C@@]5(C)CCC(N)C(C)(C)[C@@H]5CC[C@]43C)[C@@H]12 (some centres not stated)	-53.7% (active)
C(=N\Nc1nnc2n1N=C(c1ccccc1)CS2)/c1ccc(OCc2ccccc2)cc1	107%
O=C(/C=C\c1ccc(O)c(O)c1)c1ccccc1O	79.7%
COc1ccc(/C=C2/CCc3cc4ccc(OC)cc4[o+]c32)c(O)c1	84.6%
Cc1ccc(-c2nnc(SCc3nc(N)nc(Nc4ccccc4F)n3)n2-c2ccccc2)cc1	93.5%
O=C(Nc1cccc(Cl)c1)Oc1c(Cl)c(Cl)c(Cl)c(Cl)c1Cl	109%
COc1ccc(-c2csc(NC(=O)CSc3nc(C)cc(=O)[nH]3)n2)cc1	106%
Cc1c(C)c2c(c(C)c1OC(=O)CCC(=O)[O-])CCC(C)(CCCCCCCCCCC[P+](c1ccccc1)(c1ccccc1)c1ccccc1)O2 (configuration not stated)	0.982% (active)
CCN(CC)CCCNC(=O)c1c2c(n3ccccc13)C(=O)c1ncccc1C2=O	-49% (active)
O=C(/C=C/c1ccc([N+](=O)[O-])cc1)c1cccc(Nc2nc(Nc3ccccc3)nc(Nc3ccccc3)n2)c1	75.9%
CN1CC(c2ccccc2)C(C(=O)c2ccc(Br)cc2)C12C(=O)Nc1ccccc12 (configuration not stated)	103%
COCCNC(=O)Cc1cc(-c2ccc(Cl)cc2)n(-c2ccccc2)c1C	95.4%
CNc1nc2ncc(-c3c(C)noc3C)cc2n1Cc1ccccc1	67.1%
CC1(C)CC[C@]2(CO)CC[C@]3(C)[C@H](CC[C@@H]4[C@@]5(C)CC[C@H](O)C(C)(C)[C@@H]5CC[C@]43C)[C@H]2[C@H]1O	69.2%
COC(=O)[C@@H](Cc1c[nH]c2ccccc12)NC[C@@H](O)CN1C(=O)/C(=C\c2cc(OC)c(OC)c(OC)c2)c2ccccc21	84.8%
CCc1ccc(Cc2cnc(NC(=O)c3cc(C)oc3C)s2)cc1	56.8%
CN1CCN(CC(=O)N(C)c2ccc(N=C(c3ccccc3)c3c(O)[nH]c4ccc([N+](=O)[O-])cc34)cc2)CC1	82.4%
COc1cc2c(c(OC)c1OC)CCC(c1cccc(NC(=O)c3cccc(Cl)c3)c1)O2 (configuration not stated)	90.3%

Structure (SMILES)	growth
O=C1C2C(c3cccs3)C=C(c3ccc(Cl)cc3)N2C(=S)N1c1ccccc1 (configuration not stated)	102%
CCN1CCN(c2cc(C(=O)Nc3cccc(Nc4ccc5c(OC)cccc5n4)c3)cc(C(F)(F)F)c2)CC1	26.2%
CCCNNC(=O)c1ccc(CNC(=O)/C=C/c2ccccc2)cc1	34.5% [2.5 µM]
CC(=O)Oc1ccccc1C(=O)N(Cc1ccc2c(Cl)cc(Cl)c(O)c2n1)c1ccccc1	54.9%
CN(C)c1ccc(/C=N/NC(=O)CSc2nc3sc4c(c3c(=O)n2-c2ccccc2)CCCCC4)cc1	44.9%
N#Cc1nn(-c2ccccn2)c(N)c1C#N	107%
CC(Cc1cccc2ccccc12)C(N)=O (configuration not stated)	98.1%
Cc1nc2ccccc2c(/C=C/c2ccc(Br)cc2)c1C(=O)/C=C/c1ccccc1	35.3%
c1ccc2[nH]c(-c3ccc(-c4nccc5c4[nH]c4ccccc45)cc3)nc2c1	58.7%
Cc1[nH]c(C(=O)Nc2ccc(C(N)=O)cc2OC(C)C)c(Cl)c1Cl	100%
C/C=C(/C)C(=O)O[C@@H]1CC(C)(C)CC2C34OC(=O)[C@@]21CC[C@@]3(C)[C@]1(C)CCC2C(C)(C)C(=O)CC[C@]2(C)C1C[C@@H]4O (some centres not stated)	70.2%
C=C(C[n+]1ccccc1)[C@@H]1CC[C@]2(C(=O)OC)CC[C@]3(C)[C@H](CC[C@@H]4[C@@]5(C)CCC(=O)C(C)(C)[C@@H]5CC[C@]43C)[C@@H]12	96.3%
COC(=O)c1c(C(=O)OC)c2ccc3c4ncccc4ccc3n2c1C(=O)c1ccc(C)cc1	90.7%
O=C1c2ccccc2-c2c1c1ccncc1c(=O)n2CCCn1ccnc1	83.8%
O=C1Nc2ccccc2/C1=C/c1cccn1CCCCCCn1c2ccccc2c(=O)c2ccccc21	97.9%
O=C(Nc1ccccc1CNc1nc(Nc2ccc(OCCN3CCCC3)cc2)ncc1Cl)NC1CCCCC1	109%
CSc1nc(CC(C)C)c(C#N)c(=O)n1C	84.7%
CS(=O)(=O)Nc1cc(-c2ccc3ncnc(Nc4cccc(Cl)c4)c3c2)cnc1Cl	1.07% (active)
N#Cc1c(-c2ccc(Cl)cc2)nc(NN=Cc2cccc(Cl)c2)nc1N1CCOCC1	88.7%
CNC1=C([N+](=O)[O-])C(c2ccc(OC)cc2)C(C#N)=C(c2ccc[nH]2)O1 (configuration not stated)	101%
